Results: PubChem BioAssay (NCI)
Where “and” joins values, the source holds several entries; their conditions need not be identical. Equal entries are not always repeated. This is part of a sample that, as a whole, favours compounds with a hit. Of some 83,000 tested, about 20% had one in any assay.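 Each cell line was grown in a 96-well plate and treated with one concentration of compound for 48 hours. Values below 10 were considered active.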 Calls of active or inactive are those of the source.

Tests used:
Assay in all cases: NCI-60 one-dose screen, 48 h (100 = growth as untreated, 0 = no growth, -100 = all killed)
[1] = system: NCI-H23 lung
[2] = system: NCI-H226 lung
[3] = system: NCI-H322M lung
[4] = system: HOP-62 NSCLC
[5] = system: NCI-H460 lung
[6] = system: HOP-92 NSCLC
[7] = system: NCI-H522 lung
[8] = system: A549/ATCC NSCLC
[9] = system: 786-0 renal
[10] = system: COLO 205 colon
[11] = system: DU-145 prostate
[12] = system: K-562 leukemia
[13] = system: MALME-3M melanoma
[14] = system: MDA-MB-231 breast
[15] = system: RXF 393 renal
[16] = system: SF-268 CNS
[17] = system: SF-295 CNS
[18] = system: SF-539 CNS
[19] = system: UACC-257 melanoma
[20] = system: M14 melanoma

Measured: growth

O=c1[nH]cc(F)c(=O)[nH]1
active: [8]; 10 µM -11.5% | [18]; 10 µM -0.0094% and -4.58% | [18]; 25 µM -19.6%
inactive: [1]; 10 µM 55% and 55.2% | [1]; 25 µM 39% | [1]; 50 µM 41.6% | [2]; 10 µM 85.2% and 94.1% | [2]; 25 µM 69.5% | [3]; 10 µM 62.5% and 58.5% | [3]; 25 µM 59.5% | [3]; 50 µM 48.6% | [4]; 10 µM 46.6% and 82.3% | [4]; 25 µM 47.8% | [4]; 50 µM 42.4% | [5]; 10 µM 16% and 20% | [5]; 25 µM 13% | [5]; 50 µM 13.9% | [6]; 10 µM 87.3% and 49.3% | [6]; 25 µM 50.6% | [6]; 50 µM 75.7% | [7]; 10 µM 62.1% and 62.2% | [7]; 25 µM 58% | [8]; 25 µM 34.2% | [8]; 50 µM 31.2% | [9]; 10 µM 64.2% and 62.2% | [9]; 25 µM 48.7% | [9]; 50 µM 59% | [10]; 10 µM 51.4% and 39.4% | [10]; 25 µM 40.2% | [10]; 50 µM 33.5% | [11]; 10 µM 57.4% and 65.3% | [11]; 25 µM 35.5% | [11]; 50 µM 20.5% | [12]; 10 µM 64.6% and 69.4% | [12]; 25 µM 42.3% | [12]; 50 µM 41.5% | [13]; 10 µM 53.1% and 69.9% | [13]; 25 µM 58.2% | [13]; 50 µM 53.7% | [14]; 10 µM 96.2% and 84.6% | [14]; 25 µM 78.1% | [14]; 50 µM 77.2% | [15]; 10 µM 63.4% and 10.7% | [15]; 25 µM 34.3% | [15]; 50 µM 54.4% | [16]; 10 µM 81.3% and 91.9% | [16]; 25 µM 59% | [16]; 50 µM 47.7% | [17]; 10 µM 77% and 100% | [17]; 25 µM 69.1% | [17]; 50 µM 90.5% | [18]; 50 µM 22.8% | [19]; 10 µM 73.1% and 22.6% | [19]; 25 µM 19.5% | [19]; 50 µM 53.5% | [20]; 10 µM 64% and 28.9% | [20]; 50 µM 42.4%

Nc1ccc2cc(Br)c3ccccc3c2c1
active: [15]; 10 µM 4.19%
inactive: [1]; 10 µM 69.5% | [2]; 10 µM 59.4% | [3]; 10 µM 64.7% | [4]; 10 µM 80.9% | [5]; 10 µM 54.1% | [6]; 10 µM 75.3% | [7]; 10 µM 86.9% | [8]; 10 µM 63% | [9]; 10 µM 54.8% | [10]; 10 µM 115% | [11]; 10 µM 61.8% | [12]; 10 µM 31.7% | [13]; 10 µM 97.8% | [16]; 10 µM 68.9% | [17]; 10 µM 21% | [18]; 10 µM 47.9% | [19]; 10 µM 90.1% | [20]; 10 µM 78.5%

CN(C)CCC(=O)c1c[nH]c2ccccc12
inactive: [1]; 10 µM 110% | [2]; 10 µM 105% | [3]; 10 µM 94% | [4]; 10 µM 94.4% | [5]; 10 µM 113% | [7]; 10 µM 91.8% | [8]; 10 µM 110% | [9]; 10 µM 98.8% | [10]; 10 µM 111% | [11]; 10 µM 111% | [13]; 10 µM 105% | [14]; 10 µM 115% | [15]; 10 µM 126% | [16]; 10 µM 115% | [17]; 10 µM 99.7% | [18]; 10 µM 103% | [19]; 10 µM 115% | [20]; 10 µM 101%

N#C/C(=C1C=C/C(=N\O)C(Cl)=C\1)c1ccccc1
inactive: [1]; 10 µM 82.8% | [2]; 10 µM 87.8% | [3]; 10 µM 55.3% | [4]; 10 µM 33.2% | [5]; 10 µM 14.3% | [6]; 10 µM 38.3% | [8]; 10 µM 31.2% | [9]; 10 µM 43% | [10]; 10 µM 38.3% | [11]; 10 µM 40.2% | [12]; 10 µM 20.9% | [13]; 10 µM 58.7% | [14]; 10 µM 20.6% | [15]; 10 µM 43.9% | [16]; 10 µM 27% | [20]; 10 µM 46%
active: [17]; 10 µM -32.2% | [18]; 10 µM 2.46%

O=C(/C(=C/c1ccccc1)CBr)c1ccccc1
active: [12]; 10 µM 9.75%
inactive: [1]; 10 µM 73.1% | [2]; 10 µM 93% | [3]; 10 µM 90.4% | [4]; 10 µM 109% | [5]; 10 µM 86.4% | [6]; 10 µM 86.3% | [7]; 10 µM 55.8% | [8]; 10 µM 90.1% | [9]; 10 µM 94.5% | [10]; 10 µM 92.6% | [11]; 10 µM 87.6% | [13]; 10 µM 77.5% | [14]; 10 µM 58.3% | [15]; 10 µM 71.7% | [16]; 10 µM 84.4% | [17]; 10 µM 95.1% | [18]; 10 µM 82.7% | [19]; 10 µM 73.9% | [20]; 10 µM 65.8%

CN1CCN(c2ccc3nc(-c4ccc5nc(-c6ccc(O)cc6)[nH]c5c4)[nH]c3c2)CC1
inactive: [1]; 10 µM 74% | [2]; 10 µM 88.5% | [3]; 10 µM 106% | [4]; 10 µM 95.8% | [5]; 10 µM 107% | [6]; 10 µM 42.1% | [7]; 10 µM 47% | [8]; 10 µM 62.1% | [9]; 10 µM 87.2% | [10]; 10 µM 72% | [11]; 10 µM 84.5% | [12]; 10 µM 50.2% | [13]; 10 µM 37.9% | [14]; 10 µM 121% | [15]; 10 µM 37.3% | [16]; 10 µM 82.9% | [17]; 10 µM 96.3% | [18]; 10 µM 77% | [19]; 10 µM 113%

CCCCCCCCCCCCCCCCCN
inactive: [1]; 10 µM 106% | [2]; 10 µM 111% | [3]; 10 µM 110% | [4]; 10 µM 87.7% | [5]; 10 µM 102% | [6]; 10 µM 67% | [7]; 10 µM 101% | [8]; 10 µM 105% | [9]; 10 µM 105% | [10]; 10 µM 99.8% | [11]; 10 µM 114% | [12]; 10 µM 103% | [13]; 10 µM 98% | [14]; 10 µM 93% | [15]; 10 µM 98.7% | [16]; 10 µM 113% | [17]; 10 µM 99.1% | [18]; 10 µM 94.2% | [19]; 10 µM 99.2% | [20]; 10 µM 104%
